From ChEMBL document CHEMBL3988442, “University of Dundee, Small-Polar-MMV Screening Library” (2021)
The whole screen tested about 66,000 compounds, of which about 960 (1.5%) showed an effect of 50% or more. Many of the other results were omitted from the sample, so strong results are more common in it than they were.

Test system: Trypanosoma brucei
Assay: Trypanosoma brucei 72 hour study
Assay type: functional, organism-based
Set-up: scale not given: in the data most compounds retested in dose-response had high values

COc1ccc(CC(=O)N2CCC[C@@H](N)[C@@H]2c2ccccc2F)cc1.Cl
Percent Effect (30.3 µM, […]): 4.872%

COc1cccc(CCC(=O)N2CCC[C@@H](N)[C@@H]2c2ccccc2F)c1.Cl
Percent Effect (30.3 µM, […]): 35.53%

N[C@@H]1CCCN(C(=O)Cc2c[nH]c3ccccc23)[C@H]1c1ccccc1F
Percent Effect (30.3 µM, […]): 82.48%

Cc1cc(C(=O)N2CCC3(CC2)C(=O)N(C)CCN3CC2CC2)c(C)o1.O=C(O)C(F)(F)F
Percent Effect (30.3 µM, […]): 5.817%

COCCN1C(=O)[C@]2(CC[C@@H]3CN(Cc4ccccc4F)C[C@@H]32)N=C1C.O=C(O)C(F)(F)F
Percent Effect (30.3 µM, […]): -70.3%

COCc1nn(C(C)C)c2c1CCN(Cc1ccccn1)C2.O=C(O)C(F)(F)F.O=C(O)C(F)(F)F
Percent Effect (30 µM, 30.03 µM): -4.66%

CCS(=O)(=O)N1CCC2(CN(c3ccsc3)C(=O)CN2C)C1.O=C(O)C(F)(F)F (stereo unspecified)
Percent Effect (30 µM, 30.03 µM): -22.46%

Cc1csc(Nc2cc(C3CCCCN3C)nc(C)n2)n1 (stereo unspecified)
Percent Effect (30 µM, 30.03 µM): 67.05%

Cc1csc(Nc2cc(C3CN(C(C)C)C3)nc(C)n2)n1
Percent Effect (30.3 µM, […]): 84.55%

Cc1nc(Nc2nccs2)cc(C2CN(C(C)C)C2)n1
Percent Effect (30.3 µM, […]): 5.847%

Cc1nc(Nc2nncs2)cc(C2CCCN2C)n1 (stereo unspecified)
Percent Effect (30.3 µM, […]): -36.12%

Cc1nc(Nc2nnc(C)s2)cc(C2CCCN2C)n1 (stereo unspecified)
Percent Effect (30 µM, 30.03 µM): -13.78%

CNCC(=O)N1CC(c2cc(Nc3nc(C)cs3)nc(C)n2)C1.Cl
Percent Effect (30.3 µM, […]): 20.55%

Cc1cccc(CN2C[C@@H]3COC[C@]3(CNC(=O)c3cccn3C)C2)n1.O=C(O)C(F)(F)F.O=C(O)C(F)(F)F
Percent Effect (30 µM, 30.03 µM): 12.67%

O=C(O)C(F)(F)F.O=C(O)C(F)(F)F.c1cncc(OCc2noc3c2CN(Cc2cccs2)CC3)c1
Percent Effect (30 µM, 30.03 µM): -9.325%

Cc1ccc(CN2CC[C@H]3[C@@H]2CCC(=O)N3CCN2CCCC2)s1.O=C(O)C(F)(F)F.O=C(O)C(F)(F)F
Percent Effect (30 µM, 30.03 µM): 11.06%

O=C(O)C(F)(F)F.O=C(c1cnc2ccccc2c1)N1CCC2(CCN2c2ncccn2)C1 (stereo unspecified)
Percent Effect (30 µM, 30.03 µM): -41.44%

CN1CCCC(c2cccc(-c3cccc(C(F)(F)F)c3)n2)C1 (stereo unspecified)
Percent Effect (30.3 µM, […]): 71.49%

CN1CCCC(c2cncc(-c3cccc(C(F)(F)F)c3)n2)C1 (stereo unspecified)
Percent Effect (30.3 µM, […]): 45.17%

CN1CCCC(c2cccc(-c3cccc(F)c3)n2)C1 (stereo unspecified)
Percent Effect (30.3 µM, […]): 6.457%

CN(C)C(=O)Cn1c2c(ccc1=O)CCN(Cc1cnn(C)c1)CC2.O=C(O)C(F)(F)F
Percent Effect (30.3 µM, […]): -19.86%

O=C(NCc1ccco1)[C@H]1CC[C@@H]2[C@@H](CCN2c2ncc(F)cn2)O1.O=C(O)C(F)(F)F
Percent Effect (30 µM, 30.03 µM): -7.643%

Cc1ccc(N(C)S(=O)(=O)c2cc(C(=O)O)cs2)cc1
Percent Effect (30.3 µM, […]): -13.08%

Cl.NC(=O)C(c1ccc(F)cc1)N1CCN(CCO)CC1 (stereo unspecified)
Percent Effect (30 µM, 30.03 µM): -19.82%

COc1nccnc1-c1cc(NC2CCNCC2)nc2[nH]ccc12
Percent Effect (30 µM, 30.03 µM): -21.13%

FC(F)(F)c1ccc(-c2cc(NC3CCNCC3)nc3[nH]ccc23)nc1
Percent Effect (30.3 µM, […]): -0.8147%

Nc1ccnc(-c2cc(NC3CCNCC3)nc3[nH]ccc23)c1
Percent Effect (30.3 µM, […]): 98.23%

CN(C)CCN1CCC2(CCN(C(=O)c3ccc(F)cc3)CC2)C1=O.O=C(O)C(F)(F)F
Percent Effect (30.3 µM, […]): -18.87%

CS(=O)(=O)NCc1cnc2n1CCN(Cc1ccoc1)CC2.O=C(O)C(F)(F)F
Percent Effect (30 µM, 30.03 µM): -17.96%

CC(C)(C)c1ncc(CNCC2CCCn3ccnc32)s1 (stereo unspecified)
Percent Effect (30.3 µM, […]): 9.708%

Cc1nc(C)c(CNCC2CCCn3ccnc32)s1 (stereo unspecified)
Percent Effect (30.3 µM, […]): -1.913%

Cn1cccc1CNCC1CCCn2cc(C(C)(C)C)nc21 (stereo unspecified)
Percent Effect (30.3 µM, […]): 99.88%

CC(C)(C)c1cn2c(n1)C(CNCc1cnn3ccccc13)CCC2 (stereo unspecified)
Percent Effect (30.3 µM, […]): 100%

Cc1cn2c(n1)C(CNCc1cccc3c1OCO3)CCC2 (stereo unspecified)
Percent Effect (30.3 µM, […]): 8.746%

Cc1ccc(CNCC2CCCn3ccnc32)s1 (stereo unspecified)
Percent Effect (30.3 µM, […]): 6.823%

Cn1cccc1CNCc1nnc2n1CCCC2C(F)(F)F (stereo unspecified)
Percent Effect (30.3 µM, […]): -4.039%

Cc1cn2c(n1)C(CNCc1cnn3ccccc13)CCC2 (stereo unspecified)
Percent Effect (30.3 µM, […]): -7.399%

CC(C)(C)c1cn2c(n1)C(CNCc1ccccn1)CCC2 (stereo unspecified)
Percent Effect (30.3 µM, […]): 52.9%

O=C(O)C(F)(F)F.O=C(c1cccc(Cl)c1)N1CC[C@H]2[C@H]1CCN2CC1CCOCC1
Percent Effect (30 µM, 30.03 µM): 13.39%

Cc1noc(C)c1CN1CCC2(CCN(Cc3cccc(F)c3)CC2)C1.O=C(O)C(F)(F)F.O=C(O)C(F)(F)F
Percent Effect (30.3 µM, […]): -58.32%

Cc1ccc(CN(CCCn2ccnc2)Cc2cnn(C)c2)s1.O=C(O)CC(O)(CC(=O)O)C(=O)O
Percent Effect (30.3 µM, […]): -61.1%

CNc1ncc2c(n1)CN(C1CC(C)(C)NC(C)(C)C1)C2=O
Percent Effect (30.3 µM, […]): 8.017%

CCn1nc(C)c2nc(C)nc(NCCc3ccccc3)c21
Percent Effect (30.3 µM, […]): 92.15%

CCc1nc(NCCCn2cccn2)c2c(n1)c(C)nn2CC
Percent Effect (30.3 µM, […]): -16.86%

CCCc1nc(NCCCO)c2c(n1)c(C)nn2CC
Percent Effect (30 µM, 30.03 µM): 38.76%

CCCc1nc(NCCCn2cccn2)c2c(n1)c(C)nn2CC
Percent Effect (30.3 µM, […]): 10.65%

CCn1nc(C)c2nc(C)nc(NCCCn3cccn3)c21
Percent Effect (30.3 µM, […]): -1.841%

CCCc1nc(NCCc2ccccc2)c2c(n1)c(C)nn2CC
Percent Effect (30.3 µM, […]): 99.68%

Cc1nn(C)c2c(=O)n(C(C)C)c(NCCc3ccccc3)nc12
Percent Effect (30.3 µM, […]): 4.366%

CCn1nc(C)c2nc(C(C)C)nc(NCCc3ccc(O)cc3)c21
Percent Effect (30.3 µM, […]): 39.22%

CCn1nc(C)c2nc(C)nc(NC3CCCC3)c21
Percent Effect (30 µM, 30.03 µM): -3.661%

CCCn1c(NCCc2ccccc2)nc2c(C)nn(C)c2c1=O
Percent Effect (30.3 µM, […]): 99.9%

CCn1c(NCc2ccccc2)nc2c(C)nn(C)c2c1=O
Percent Effect (30.3 µM, […]): -7.911%

CCn1nc(C)c2nc(C)nc(NCCc3ccc(C)cc3)c21
Percent Effect (30.3 µM, […]): 100.2%

COc1cccc(CN2C[C@@H]3CC[C@@](O)(c4ccccn4)[C@@H]3C2)c1OC.O=C(O)CC(O)(CC(=O)O)C(=O)O
Percent Effect (30.3 µM, […]): -12.48%

CC(=O)N1[C@H](CN(C)C)C[C@@H]2CN(C(=O)Cc3cccs3)CC[C@@H]21.O=C(O)C(F)(F)F
Percent Effect (30.3 µM, […]): -71.88%

Cn1cccc1C(=O)N[C@H]1CN(Cc2ccoc2)[C@@H]2CCCO[C@H]12.O=C(O)C(F)(F)F
Percent Effect (30.3 µM, […]): -1.992%

Cc1cccc(CN2CCc3ncnc(NC4CCC4)c3CC2)n1.O=C(O)C(F)(F)F.O=C(O)C(F)(F)F
Percent Effect (30 µM, 30.03 µM): -15.74%

Cc1cc(C(=O)N2CC[C@H]3C[C@H](c4ccncn4)O[C@@H]3C2)no1
Percent Effect (30 µM, 30.03 µM): -17.17%

CN(Cc1cccnc1)Cc1cncc2c1CCN(Cc1ccoc1)C2.Cl.Cl.Cl
Percent Effect (30.3 µM, […]): -64.05%

O=C(O)C(F)(F)F.c1cc(CN2C[C@H](OCC3CCOCC3)[C@H]3COC[C@H]32)co1
Percent Effect (30.3 µM, […]): -13.64%

Cc1ccc(S(=O)(=O)N2CC[C@H]3CO[C@H](CN(C)C)[C@H]3C2)cc1.O=C(O)C(F)(F)F
Percent Effect (30 µM, 30.03 µM): -6.145%

Cc1ccc(CN2CCC3(CC2)NC(=O)CC3c2ccncc2)cc1C.O=C(O)C(F)(F)F.O=C(O)C(F)(F)F (stereo unspecified)
Percent Effect (30 µM, 30.03 µM): -19.59%

Fc1ccc(-c2nc(CN3CCOC(Cn4cccn4)C3)co2)cc1 (stereo unspecified)
Percent Effect (30.3 µM, […]): 15.69%

COc1cc(OC)cc(-c2cc(CN)nc3ccnn23)c1.Cl
Percent Effect (30.3 µM, […]): 0.9349%

Cc1ccc(CN2Cc3ccnn3CC(C(=O)NCC3CC3)C2)o1.O=C(O)C(F)(F)F.O=C(O)C(F)(F)F (stereo unspecified)
Percent Effect (30.3 µM, […]): -12.67%

Cc1cccc(-c2noc(CN3CCOC(Cn4cccn4)C3)n2)c1 (stereo unspecified)
Percent Effect (30.3 µM, […]): 7.086%

CCCc1nc(NCCCOC)c2c(n1)c(C)nn2CC
Percent Effect (30.3 µM, […]): 88.3%

CCCc1nc(NCCCOCC)c2c(n1)c(C)nn2CC
Percent Effect (30.3 µM, […]): -18.63%

CCCc1nc(NCCOC)c2c(n1)c(C)nn2CC
Percent Effect (30.3 µM, […]): -10.53%

CCOc1ncccc1CNC(=O)NCC(O)c1ccccc1OC (stereo unspecified)
Percent Effect (10 µM): -66.27%

COc1c(C)cc(CNCc2ccnc(N3CCOCC3)c2)cc1C.Cl
Percent Effect (30.3 µM, […]): 15.01%
Percent Effect (10 mM, 10 mM as filed; unlikely as a test dose): -23.82%

COc1ccc(CNC(C)c2ccc(Cl)c(Cl)c2)c(OC)c1OC (stereo unspecified)
Percent Effect (30 µM, 30.03 µM): 20.68%

Cc1cc2nc(-c3ccccc3)cc(NCC3CCCOC3)n2n1 (stereo unspecified)
Percent Effect (30.3 µM, […]): 87.98%

c1ccc(-c2cc(NCCCC3CCOC3)n3nccc3n2)cc1 (stereo unspecified)
Percent Effect (30.3 µM, […]): 35.81%

Cc1cc2nc(-c3ccccc3)cc(NCC3CCS(=O)(=O)C3)n2n1 (stereo unspecified)
Percent Effect (30.3 µM, […]): 6.285%

COc1cccc(C(NCc2ccc(SC)cc2)c2nccn2C)c1 (stereo unspecified)
Percent Effect (10 µM): -34.89%

CCOCC1CN(Cc2cccs2)Cc2nn(C)cc21.O=C(O)C(F)(F)F (stereo unspecified)
Percent Effect (30 µM, 30.03 µM): -3.631%

CCN(CC1CN(Cc2nc(C3CC3)no2)CCO1)c1cccnn1 (stereo unspecified)
Percent Effect (30 µM, 30.03 µM): 37.04%

CSc1ccc(C(=O)N2CCCC(Nc3ccc(F)cc3)C2)cc1 (stereo unspecified)
Percent Effect (30 µM, 30.03 µM): 63.86%

Cc1ccc(C(=O)N2CCCC(Nc3ccc(F)cc3)C2)cc1 (stereo unspecified)
Percent Effect (30 µM, 30.03 µM): -28.83%

COC(=O)c1ccc(C(=O)N2CCCC(Nc3ccc(F)cc3)C2)cc1 (stereo unspecified)
Percent Effect (30 µM, 30.03 µM): -14.97%

CN(C)C(=O)COC[C@]12COC[C@H]1CN(CCc1ccccc1)C2.O=C(O)C(F)(F)F
Percent Effect (30.3 µM, […]): -48.5%

CN(Cc1coc(-c2ccccc2)n1)CC1CCCN1c1cccnn1 (stereo unspecified)
Percent Effect (30 µM, 30.03 µM): -1.174%

c1cnnc(N2CCCC2CNCc2csc(-c3ccco3)n2)c1 (stereo unspecified)
Percent Effect (30.3 µM, […]): 17.07%

CC(C)CCc1nc(CNCC2CCCN2c2cccnn2)cs1 (stereo unspecified)
Percent Effect (30.3 µM, […]): 99.06%

CC(C)c1nc(CNCC2CCCN2c2cccnn2)cs1 (stereo unspecified)
Percent Effect (30.3 µM, […]): 100.4%

CC(C)c1nc(CN2CCOC(CNc3cccnn3)C2)cs1 (stereo unspecified)
Percent Effect (30.3 µM, […]): 100.6%

c1ccc(-c2nnc(CNCC3CCCN3c3cccnn3)o2)cc1 (stereo unspecified)
Percent Effect (30 µM, 30.03 µM): -41.79%

c1ccc(-c2nc(CNCC3CCCN3c3cccnn3)co2)cc1 (stereo unspecified)
Percent Effect (30.3 µM, […]): 97.98%

CCc1nc(CNCC2CCCN2c2cccnn2)cs1 (stereo unspecified)
Percent Effect (30.3 µM, […]): 4.558%

Cc1nc(CN2CCOC(CNc3cccnn3)C2)cs1 (stereo unspecified)
Percent Effect (30 µM, 30.03 µM): -27.36%

CCCc1nc(CNCC2CCCN2c2cccnn2)cs1 (stereo unspecified)
Percent Effect (30.3 µM, […]): 34.1%

Cc1nc(CNCC2CCCN2c2cccnn2)cs1 (stereo unspecified)
Percent Effect (30 µM, 30.03 µM): -9.671%

CCc1nc(CN2CCOC(CNc3cccnn3)C2)cs1 (stereo unspecified)
Percent Effect (30.3 µM, […]): -0.3167%
